Screening results: PubChem BioAssay, Broad Institute
Statin myotox sup: suppressors of statin myotoxicity in C2C12 myotubes, primary screen, cell-based, single point, plate reader; rescue of ATP level, % at 7.49 µM; hit rate 0.78% among 330,000; C2C12 myotubes + simvastatin, ATP luminescence, 48 h; scaled: DMSO 0, geranylgeraniol control 100; AID 602340, 2012;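 active means mean ATP rescue above about 67%, or every replicate alone reaching that limit, limit read from the data, passing the limit was not always enough; inconclusive means no clear call, values can overlap the other calls; inactive means mean under the limit and some replicate under it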;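 further: myotubes were challenged with 10 µM simvastatin during compound exposure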
MITF TRPM1 HTS: activators of MITF-driven TRPM1 promoter reporter, primary screen, cell-based, SK-MEL-5, luciferase, single point. hit rate 0.75% among 300,000. activation, % at 12.5 µM. SK-MEL-5 TRPM1-promoter luciferase, 24 h; % of positive control, neutral wells = 0;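 active means mean activation of at least 80% with every replicate also reaching 80%; inconclusive means mean reaches 80% but some replicate falls short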;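 further: 0% = neutral control wells and 100% = parthenolide positive control wells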
Wnt bcat act: Wnt/beta-catenin pathway activators, primary screen, cell-based, plate reader, single point; Wnt/beta-catenin reporter cell assay, activator; activation, % at 9.35 µM; hit rate 1.2% among 300,000; in the data active means activation above about 30%, passing the limit was not always enough; inconclusive means no clear call, values can overlap the other calls;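 further: 0% = neutral control wells and 100% = positive control wells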
esBAF inh: Bmi1 luciferase reporter increase in mESCs, primary screen, esBAF inhibitor project, mouse ES cells, Bmi1 luciferase knock-in, single point; 24 h; 100% = twice the neutral-well signal; AID 602393, 2012; reporter increase, % at 12.5 µM; hit rate 2% among 350,000; in the data active means activation above about 40%; inconclusive means no clear call, values can overlap the other calls;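 further: 0% = median of the plate's neutral control wells and 100% = double that signal; a rise in the Bmi1 reporter signal indicates esBAF inhibition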
Active calls of the source: *; ? = inconclusive; / = not tested or not shown. A selection: hits, their analogues and other compounds. The true share with any hit is near 3%.

SMILES | Statin myotox sup | MITF TRPM1 HTS | Wnt bcat act | esBAF inh
COc1cc(-c2nc3ccc(C)cn3c2NCc2ccccc2)ccc1-c1cccc(Cl)c1 | -2 | 19 | -2 | -5
CN(C)c1ccc(NC(=O)c2sc(SCC(=O)Nc3nccs3)nc2N)cc1 | -4 | 12 | 47* | 53*
CC[n+]1c(/C=C/c2ccc(OC)c(OC)c2)ccc2ccccc21 | -20 | / | 8 | 80*
CCn1c(C)cc2c(c1=O)C(c1ccncc1)C(C#N)=C(N)O2 (stereo unspecified) | 23 | / | / | -7
O=C(Cc1cccnc1)N1[C@@H](CO)[C@@H]2c3ccccc3NC[C@@H]21 | -2 | / | / | 0
O=C(Nc1ccc(Cl)cc1)Nc1ccc(Cl)c(Cl)c1 | / | / | 1 | /
C/C=C/c1cnc2c(c1)C(=O)N([C@H](C)CO)C[C@@H](C)[C@@H](CN(C)S(=O)(=O)c1ccccc1)O2 | -9 | / | / | 0
O=C(O)c1cccc(-c2csc(C(O)c3ccc(F)c(F)c3)n2)c1 (stereo unspecified) | 2 | / | 19 | 44*
CC(=O)c1ccc(NC(=S)N2CCCC(CO)C2)cc1 (stereo unspecified) | / | 14 | 10 | /
COc1cccc(Nc2nc(-c3sc(C)nc3C)cs2)c1 | -15 | / | 0 | 71*
CC(NC(=O)Cc1cccs1)c1ccc2c(c1)OCO2 (stereo unspecified) | 2 | 4 | 0 | 5
COC(=O)CCC(=O)Nc1nnc(C(F)(F)F)s1 | 7 | 14 | -2 | -1
Cc1ccc(/C=C2\SC(N3CCCCC3)=NC2=O)cc1 | 7 | 64 | 7 | 42*
Cc1cccc(C)c1NC(=O)CNC(=O)c1ccc(S(=O)(=O)NCc2ccco2)cc1 | 4 | -9 | 2 | -5
Cc1cccc(Oc2coc3cc(OC(=O)c4cncc(Br)c4)ccc3c2=O)c1 | / | 2 | 3 | 34*
FC(F)(F)c1ccccc1Cc1c(-c2ccc(Cl)cc2)nc2ccc(Br)cn12 | -9 | / | 0 | 42*
C[C@@H]1CN([C@@H](C)CO)C(=O)c2cc(NC(=O)Nc3cccc4ccccc34)ccc2O[C@@H](C)CCCCO[C@H]1CN(C)C(=O)NC1CCCCC1 | 9 | / | / | -2
Cc1n[nH]c(=O)nc1NCc1ccco1 | 7 | -2 | / | -5
Cn1ccnc1SCC(=O)Nc1ccc(Oc2ccccc2)cc1 | / | ? | 7 | 50*
Cc1ccc(NC(=O)c2ccc(C(C)(C)C)cc2)cc1[N+](=O)[O-] | / | 121* | / | /
CC(C)=CC(=O)Nc1ccc(OCc2ccccc2)cc1 | -22 | 64 | 41* | 50*
C[C@H](CO)N1C[C@H](C)[C@H](CN(C)C(=O)Nc2ccc(C(F)(F)F)cc2)Oc2ncc(/C=C/c3ccccc3)cc2C1=O | -19 | / | / | -17
Cc1ccccc1-c1ccc([C@H]2[C@@H](CO)N3CCCCN(C(=O)c4cccnc4)C[C@@H]23)cc1 | -16 | / | / | -3
Cc1cc(OCC(=O)N(C)C2CCCCC2)ccc1Cl | -8 | 39 | 60* | 4
Nc1c(C(=O)c2ccccc2)oc2ccccc12 | / | 5 | 5 | 10
SMILES | Statin myotox sup | MITF TRPM1 HTS | Wnt bcat act | esBAF inh
CC(C)C(=O)Nc1ccc2c(c1)C(=O)N(C)[C@@H]1CC[C@H](CC(=O)NCc3ccc(F)cc3)O[C@H]1CO2 | -5 | / | / | 2
CNC(=O)c1c(Br)cnn1-c1ccc(C)cc1 | 0 | 44 | 18 | 84*
CCCNC(=O)N(C)C[C@H]1Oc2cc(C#CCN(C)C)ccc2S(=O)(=O)N([C@H](C)CO)C[C@H]1C | -2 | / | / | 1
CO[C@H]1CN(C)C(=O)c2ccc(NS(=O)(=O)CC(F)(F)F)cc2OC[C@H](C)N(C(=O)NC(C)C)C[C@H]1C | -9 | / | / | -5
CCOC(=O)CON1C(=O)C(C)(C)N(OCC(=O)OCC)C(=O)C1(C)C | -3 | -2 | / | -7
CCN(CC)c1ccc(/C=N/NC(=O)OC)c(O)c1 | -46 | / | -1 | 27
NNC(=O)c1ccc(COc2ccc3c(c2)CCC3)cc1 | / | 17 | 11 | /
O=C(Nc1nnc(-c2ccccc2F)s1)c1cccnc1 | 6 | 48 | -4 | 60*
Cc1ccc(NC(=O)c2ccc(S(=O)(=O)NCc3ccco3)cc2)nc1 | / | 15 | 16 | /
CCC(=O)NCCc1nc2ccccc2n1Cc1ccccc1 | 124* | 5 | / | -3
O=C(Nc1cccc(-c2csc(Nc3ccccc3)n2)c1)c1ccccc1 | -49 | 106* | 27 | 57*
COc1ccc(S(=O)(=O)Nc2ccc3c(c2)C(=O)N([C@@H](C)CO)C[C@@H](C)[C@@H](CN(C)S(=O)(=O)c2cccs2)OCCCC[C@H](C)O3)cc1 | 91* | / | / | 5
COc1ccc(S(=O)(=O)N[C@@H]2CC[C@@H](CCNC(=O)CN3CCOCC3)O[C@@H]2CO)cc1 | -1 | / | / | 0
CN(C)C(=O)C[C@H]1CC[C@H]2[C@@H](COC[C@H](O)CN2CC2CCCC2)O1 | -2 | / | / | -10
COc1ccc(Cn2nnc(C(=O)Nc3ccc4c(c3)OCCO4)c2N)cc1Br | -5 | 18 | 9 | 5
O=C(NNC(=O)c1ccncc1)Nc1ccc(N=Nc2ccccc2)cc1 | 100* | 41 | 11 | /
O=C(CN1C(=O)NC2(CCCCCC2)C1=O)c1ccc2c(c1)OCCO2 | / | / | 67* | 37
Cc1sc2c(c1C)C(=O)/C(=C\Nc1ccncc1)S(=O)(=O)N2C | / | / | 44* | /
CCCCn1c(SCC(=O)N2CCCC2)nnc1-c1ccccc1 | 3 | / | 2 | 8
CCOC(=O)c1c(NC(=O)Cc2cccs2)sc(C(=O)NC2CCCCC2)c1C | 78* | -11 | 0 | -14
COc1ccc(N(C(=O)Cn2nnc3ccccc32)C(C(=O)NCc2ccco2)c2cccnc2)cc1 (stereo unspecified) | 81* | / | -2 | -2
Cc1ccc(C(=O)Nc2nc3c(s2)CCCC3)o1 | -23 | 31 | 57* | -6
C[C@H]1CN([C@@H](C)CO)C(=O)c2cccc(NC(=O)c3ccncc3)c2O[C@@H]1CN(C)C(=O)Nc1ccccc1 | 4 | / | / | 0
O=C(NC(Cc1nn[nH]n1)C(=O)OCc1ccccc1)OCc1ccccc1 (stereo unspecified) | 7 | / | 2 | -3
CCOC(=O)c1sc(S(C)(=O)=O)c2c1CCc1conc1-2 | / | / | 55* | /
SMILES | Statin myotox sup | MITF TRPM1 HTS | Wnt bcat act | esBAF inh
CC(C)n1nnc(-c2ccc(OCc3ccccc3F)cc2)n1 | -42 | / | 21 | 6
Nc1nc2c(s1)C(=O)CCC2 | 91* | 6 | / | -6
COc1ccccc1/C=N/Nc1nccnc1Cl | 7 | 58 | 13 | 42*
CCOc1ccccc1N1Cc2cc(C)c(C)cc2C1 | -6 | / | 4 | 46*
O=C(NCc1ccccc1)c1noc2c1CCCCC2 | 2 | 101* | / | 34
COc1ccc(C(=O)CSc2nccn2C)cc1 | 6 | 79 | 17 | 42*
